The text below walks through data of PubChem BioAssay (EPA / NIEHS).

The source made the active and inactive calls. Rule for the calls: active = hit-call score of the fitted dose curve at least 0.9, where 1 is the maximum; inactive = score below 0.9.

Test [1] deals with CCAAT/enhancer-binding protein beta (Homo sapiens) (UniProt P17676). The test is described as follows: ATG_C_EBP_CIS: Attagene CIS-FACTORIAL HepG2 Assay for human CCAAT/Enhancer Binding Protein (C/EBP) beta (AID 2282927). To be noted: HepG2 Attagene cis-factorial transcription factor reporter; actives raise or lower the signal. Summed up:
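Endogenous transcription factor activity in human liver HepG2 cells is inferred from induction of a CEBPB-linked reporter mRNA. Exposure lasts 24 h; activity is fitted in both directions relative to DMSO.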

Test [2] can be described thus: ATG_CMV_CIS: Attagene CIS-FACTORIAL HepG2 Assay for human CMV (Internal Marker) (AID 2282928).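 Note: endpoint acts as a background internal control marker rather than a target.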 The following applies: HepG2 CMV promoter reporter, transcription factor profiling; actives raise or lower the signal. Summed up: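 After transient transfection of HepG2 with reporter transcription units driven by cis-regulatory promoters, cells receive test chemical for 24 h. Labeled reporter amplicons, digested with HpaI, are sized and quantified by capillary electrophoresis against DMSO.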

Test [3] is described as follows: ATG_DR4_LXR_CIS: Attagene CIS-FACTORIAL HepG2 Assay for human Liver X Receptor (LXR), DR4 submotif (AID 2282929). To be noted: HepG2 Attagene DR4 cis-reporter, mRNA transcription; actives raise or lower the signal. The gist of the method:
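The endpoint is DR4-element-driven reporter transcripts after 24 h chemical exposure of transfected HepG2 cells. These were measured via RT-PCR and capillary electrophoresis, and gain or loss of signal was fitted relative to DMSO controls.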

Test [4] addresses Aryl hydrocarbon receptor (Homo sapiens) (UniProt P35869). The test is described as follows: ATG_Ahr_CIS: Attagene CIS-FACTORIAL HepG2 Assay for human Aryl Hydrocarbon Receptor (Ahr) (AID 2282930). The following applies: HepG2 AhR cis-factorial reporter transcription; actives raise or lower the signal. Summed up: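 Transient MRTU transfection of HepG2 → 24 h compound exposure → total RNA, oligo(dT) RT → PCR, 6-FAM extension, HpaI cut → CE fluorescence. DMSO = baseline; bidirectional curve fit.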

Test [5] is described as follows: ATG_AP_1_CIS: Attagene CIS-FACTORIAL HepG2 Assay for human Activator Protein 1 (AP-1) (AID 2282931). To be noted: HepG2 Attagene cis-factorial AP-1 reporter mRNA; actives raise or lower the signal. Summed up:
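Readout is reporter transcript level from endogenous transcription factor activity, quantified by RT-PCR with fluorescent primer extension and capillary electrophoresis. Transiently transfected HepG2 cells, 24 h exposure. Curves fitted both directions versus DMSO.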

Test [6] in a line: ATG_AP_2_CIS: Attagene CIS-FACTORIAL HepG2 Assay for human Activator Protein 2 (AP-2) (AID 2282932). To be noted: HepG2 AP-2 cis-reporter, Attagene transcription factor profiling; actives raise or lower the signal. The gist of the method:
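Step one: transient transfection of HepG2 with reporter transcription units. Step two: 24 h chemical exposure. Step three: RNA extraction, RT-PCR, labelled fragment analysis by capillary electrophoresis; DMSO serves as baseline.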

Test [7] concerns the target Retinoic acid receptor alpha (Homo sapiens) (UniProt P10276). The test can be described thus: ATG_DR5_RAR_CIS: Attagene CIS-FACTORIAL HepG2 Assay for human Retinoic Acid Receptor Alpha (RARE), DR5 submotif (AID 2282934). To be noted: HepG2 Attagene cis-factorial RARE DR5 reporter, mRNA; actives raise or lower the signal. The gist of the method: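 Transient MRTU transfection of HepG2; 24 h compound treatment; TriZol RNA, oligo(dT) RT, PCR, FAM labelling, capillary electrophoresis. Bidirectional fit vs DMSO. Endogenous TF activity at DR5 RARE.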

For test [8], the target named is Transcription factor E2F1 (Homo sapiens) (UniProt Q01094). The test is described as follows: ATG_E2F_CIS: Attagene CIS-FACTORIAL HepG2 Assay for human E2F Transcription Factor 1 (AID 2282935). To be noted: HepG2 Attagene cis-reporter, E2F reporter RNA transcripts; actives raise or lower the signal. The gist of the method:
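Total RNA from 24 h-treated, reporter-transfected HepG2 cells undergoes DNase I treatment, oligo(dT) reverse transcription, PCR and 6-FAM primer extension before capillary electrophoresis.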

Test [9] is described as follows: ATG_E_Box_CIS: Attagene CIS-FACTORIAL HepG2 Assay for human Enhancer Box (E-box) (AID 2282936). The following applies: HepG2 E-box cis-reporter transcription, actives raise or lower the signal. The gist of the method: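 DMSO served as negative control and baseline for bidirectional fitting. Human hepatoma HepG2 cells, transiently transfected with cis-reporter constructs, were dosed 24 h; reporter mRNA read by RT-PCR and capillary electrophoresis.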

Test [10] can be described thus: ATG_M_61_CIS: Attagene CIS-FACTORIAL HepG2 Assay for M61 Transcription Factor (Internal Marker) (AID 2282937). To be noted: HepG2 Attagene CIS-FACTORIAL M61 internal marker reporter; actives raise or lower the signal. The gist of the method:
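Readout is reporter mRNA by RT-PCR, fluorescent primer extension and capillary electrophoresis, with gain or loss fitted relative to DMSO. Transfected HepG2 cells carrying endogenous-TF-driven cis reporters were exposed to chemicals for 24 hours.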

Test [11] in a line: ATG_EGR_CIS: Attagene CIS-FACTORIAL HepG2 Assay for human Early Growth Response 1 (EGR1) (AID 2282938). The following applies: HepG2 Attagene CIS-FACTORIAL EGR reporter mRNA; actives raise or lower the signal. Summed up:
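After 24 h compound exposure, RNA from reporter-transfected HepG2 cells was reverse-transcribed, PCR-amplified, fluorescently labelled and resolved by capillary electrophoresis. EGR1 reporter transcript changes, up or down, were fitted against DMSO, reflecting endogenous transcription-factor activity.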

A short description of test [12]: ATG_M_19_CIS: Attagene CIS-FACTORIAL HepG2 Assay for M19 Transcription Factor (Internal Marker) (AID 2282939). The following applies: HepG2 Attagene CIS-FACTORIAL M19 internal marker reporter; actives raise or lower the signal. Summed up: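 Following a 24 h exposure, RNA from transfected HepG2 cells was reverse-transcribed, PCR-amplified with reporter-specific primers, end-labelled with 6-FAM and HpaI-digested before capillary separation. Values represent gain or loss versus DMSO.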

Test [13] is described as follows: ATG_Ets_CIS: Attagene CIS-FACTORIAL HepG2 Assay for human Erythroblast Transformation Specific (ETS) (AID 2282941). To be noted: HepG2 ETS cis-reporter transcription, actives raise or lower the signal. Summed up: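 Human HepG2 hepatoma cells were transiently transfected with promoter-driven reporter constructs and treated for 24 hours. Reporter transcripts were quantified by RT-PCR with fluorescent primer extension; bidirectional curve fitting used DMSO as reference.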

Test [14] addresses Hepatocyte nuclear factor 3-beta (Homo sapiens) (UniProt Q9Y261). The test is described as follows: ATG_FoxA2_CIS: Attagene CIS-FACTORIAL HepG2 Assay for human Forkhead box A2 (FOXA2) (AID 2282942). The following applies: HepG2 cis-reporter transcription factor activity, 24 h; actives raise or lower the signal. The gist of the method:
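Endogenous transcription factor activity is captured via cis-element-driven reporter transcripts in transfected HepG2. Total RNA taken at 24 h post-dosing; labelled RT-PCR products resolved by capillary electrophoresis. Gain or loss fitted versus DMSO.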

Test [15] can be described thus: ATG_FoxO_CIS: Attagene CIS-FACTORIAL HepG2 Assay for human Forkhead box O (FoxO) (AID 2282943). The following applies: HepG2 Attagene cis-reporter, FoxO element, mRNA; actives raise or lower the signal. Summed up:
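HepG2, transient MRTU transfection (cis element, endogenous TFs). Dose 24 h. TriZol RNA → oligo(dT) RT → PCR → 6-FAM primer extension → HpaI cut → CE. Gain/loss vs DMSO.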

Test [16] in a line: ATG_GATA_CIS: Attagene CIS-FACTORIAL HepG2 Assay for human GATA Binding Protein (AID 2282944). The following applies: HepG2 GATA cis-element reporter, Attagene multiplex mRNA; actives raise or lower the signal. Summed up: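 DMSO serves as negative control and baseline for bidirectional fitting of reporter mRNA changes. HepG2 cells bearing transiently transfected cis-promoter reporters were exposed 24 h; transcripts detected via RT-PCR and capillary electrophoresis.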

Test [17] can be described thus: ATG_GLI_CIS: Attagene CIS-FACTORIAL HepG2 Assay for human Zinc Finger Protein GLI1 (AID 2282945). To be noted: HepG2, Attagene cis-factorial reporter mRNA, GLI element; actives raise or lower the signal. The gist of the method: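 Bidirectional curve fits relative to DMSO, using reporter mRNA levels from RT-PCR plus capillary electrophoresis. Cells were HepG2 transiently carrying cis-regulated reporter constructs, harvested 24 h after dosing.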

Test [18] in a line: ATG_BRE_CIS: Attagene CIS-FACTORIAL HepG2 Assay for human Bone Morphogenetic Protein (BMP) Response Element (BRE) (AID 2282933). The following applies: HepG2 BMP response element reporter, Attagene transcription factor profiling; actives raise or lower the signal. Summed up: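 Gain- or loss-of-signal was derived by bidirectional fitting against DMSO controls. The signal came from reporter mRNA, measured by RT-PCR and capillary electrophoresis, in HepG2 cells transiently carrying multiple reporter units and dosed for 24 h.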

What is called AC50 is the concentration giving half of the maximal activity seen.

Chain of CCAAT/enhancer-binding protein beta (Homo sapiens) (P17676 whole entry, looked up): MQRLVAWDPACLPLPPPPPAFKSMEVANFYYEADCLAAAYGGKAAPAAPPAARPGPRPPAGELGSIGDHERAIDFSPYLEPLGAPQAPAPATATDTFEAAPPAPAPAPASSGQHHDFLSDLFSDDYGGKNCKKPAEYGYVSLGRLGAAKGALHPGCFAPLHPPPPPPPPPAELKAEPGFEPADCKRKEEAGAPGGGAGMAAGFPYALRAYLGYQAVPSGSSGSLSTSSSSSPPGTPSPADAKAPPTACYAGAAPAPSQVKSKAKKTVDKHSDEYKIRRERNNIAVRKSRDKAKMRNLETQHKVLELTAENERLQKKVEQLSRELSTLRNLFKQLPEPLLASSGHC
Chain of Aryl hydrocarbon receptor (Homo sapiens) (P35869 whole entry, looked up): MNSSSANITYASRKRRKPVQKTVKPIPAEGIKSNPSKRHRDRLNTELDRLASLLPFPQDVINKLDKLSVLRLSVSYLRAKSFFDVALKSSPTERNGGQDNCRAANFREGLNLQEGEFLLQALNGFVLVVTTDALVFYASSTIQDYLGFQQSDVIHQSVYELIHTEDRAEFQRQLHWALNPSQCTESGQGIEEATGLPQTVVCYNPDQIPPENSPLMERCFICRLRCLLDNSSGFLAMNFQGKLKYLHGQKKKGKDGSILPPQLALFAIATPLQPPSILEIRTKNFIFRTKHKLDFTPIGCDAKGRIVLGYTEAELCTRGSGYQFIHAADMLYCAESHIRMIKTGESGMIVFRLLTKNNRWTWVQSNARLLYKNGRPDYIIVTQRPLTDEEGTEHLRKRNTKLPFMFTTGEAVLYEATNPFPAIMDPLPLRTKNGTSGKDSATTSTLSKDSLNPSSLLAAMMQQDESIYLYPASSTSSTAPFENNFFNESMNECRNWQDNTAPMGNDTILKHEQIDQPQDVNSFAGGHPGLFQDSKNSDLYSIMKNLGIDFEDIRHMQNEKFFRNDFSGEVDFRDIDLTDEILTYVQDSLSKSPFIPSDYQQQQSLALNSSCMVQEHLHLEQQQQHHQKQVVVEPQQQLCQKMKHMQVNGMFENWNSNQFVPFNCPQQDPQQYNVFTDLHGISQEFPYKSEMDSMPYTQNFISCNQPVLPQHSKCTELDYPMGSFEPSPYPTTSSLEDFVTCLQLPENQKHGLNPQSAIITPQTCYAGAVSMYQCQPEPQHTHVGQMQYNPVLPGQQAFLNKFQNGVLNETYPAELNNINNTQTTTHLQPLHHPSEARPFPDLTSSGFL
Chain of Hepatocyte nuclear factor 3-beta (Homo sapiens) (Q9Y261 whole entry, looked up): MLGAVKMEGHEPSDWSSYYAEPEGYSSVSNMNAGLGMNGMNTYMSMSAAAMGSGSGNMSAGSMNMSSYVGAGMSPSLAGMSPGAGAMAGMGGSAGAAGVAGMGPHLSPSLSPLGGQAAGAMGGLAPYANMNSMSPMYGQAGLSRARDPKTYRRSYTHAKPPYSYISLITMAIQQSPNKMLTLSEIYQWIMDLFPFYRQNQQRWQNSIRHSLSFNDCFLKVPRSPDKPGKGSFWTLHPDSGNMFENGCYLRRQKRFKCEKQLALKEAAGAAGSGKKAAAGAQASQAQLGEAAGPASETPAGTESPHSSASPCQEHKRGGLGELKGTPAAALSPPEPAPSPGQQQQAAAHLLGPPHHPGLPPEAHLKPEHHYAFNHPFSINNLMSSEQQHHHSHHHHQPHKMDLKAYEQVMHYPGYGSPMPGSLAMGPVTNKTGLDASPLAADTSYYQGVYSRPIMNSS
Chain of Retinoic acid receptor alpha (Homo sapiens) (P10276 whole entry, looked up): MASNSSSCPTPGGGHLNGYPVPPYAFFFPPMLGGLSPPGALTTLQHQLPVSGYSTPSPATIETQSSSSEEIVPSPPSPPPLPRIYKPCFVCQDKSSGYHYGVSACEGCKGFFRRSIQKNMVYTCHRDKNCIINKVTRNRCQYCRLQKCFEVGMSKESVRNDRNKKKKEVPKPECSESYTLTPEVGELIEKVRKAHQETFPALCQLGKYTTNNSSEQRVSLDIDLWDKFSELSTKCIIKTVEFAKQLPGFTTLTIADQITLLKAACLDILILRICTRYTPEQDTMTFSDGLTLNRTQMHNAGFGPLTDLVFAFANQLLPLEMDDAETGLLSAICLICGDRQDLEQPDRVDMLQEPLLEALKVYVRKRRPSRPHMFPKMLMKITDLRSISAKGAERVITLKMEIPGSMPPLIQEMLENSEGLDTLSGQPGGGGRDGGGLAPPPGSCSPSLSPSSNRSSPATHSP
Chain of Transcription factor E2F1 (Homo sapiens) (Q01094 whole entry, looked up): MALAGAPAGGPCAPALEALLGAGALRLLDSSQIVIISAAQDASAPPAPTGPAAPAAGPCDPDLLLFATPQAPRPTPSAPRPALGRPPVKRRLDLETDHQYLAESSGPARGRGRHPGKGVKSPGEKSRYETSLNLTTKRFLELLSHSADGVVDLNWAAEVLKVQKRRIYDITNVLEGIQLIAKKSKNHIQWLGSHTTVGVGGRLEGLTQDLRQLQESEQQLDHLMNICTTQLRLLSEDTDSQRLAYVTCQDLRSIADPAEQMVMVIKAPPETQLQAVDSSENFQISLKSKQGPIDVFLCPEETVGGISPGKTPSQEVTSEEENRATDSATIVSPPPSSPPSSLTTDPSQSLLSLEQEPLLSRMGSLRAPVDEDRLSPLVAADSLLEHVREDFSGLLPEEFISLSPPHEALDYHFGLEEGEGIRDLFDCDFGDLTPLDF

With `CC(=O)c1ccccn1`, the result in test [1], in test [2], in [3], in test [4], in test [5] and in test [6] was inactive. Moreover, the result in [7], in [8], in test [9], in test [10], in test [11] and in test [12] was inactive. Moreover, the result in [13], in test [14], in [15], in [16] and in test [17] was inactive.

For the molecule `CCOc1ccc(NC(=O)CC(C)=O)cc1`, the outcome in test [1], in test [2], in test [3], in [4], in test [5] and in test [6] was inactive. Further, the outcome in [18], in [7], in [8], in test [9], in test [10] and in test [11] was inactive. Besides, the result in test [12], in [13], in test [14], in test [15], in test [16] and in [17] was inactive.

For the molecule `CCCCCCCCCCCCN1CCCCCC1=O`, the result in [2], in test [4], in test [6], in test [7], in [8] and in test [10] was inactive. Moreover, the molecule was called inactive in test [11], in test [13], in [14], in test [15], in test [16] and in test [17]. Besides, the results for the AC50 in test [3], in [5] and in test [9] were 18.6 µM (active), 11.1 µM (active) and 16.3 µM (active), respectively.

On to `NCC1CCCC(CN)C1` (configuration not stated), for which the result in test [1], in test [2], in test [3], in test [4], in test [5] and in test [6] was inactive. Moreover, the molecule was classed as inactive in [18], in [7], in [8], in test [9], in test [10] and in test [13]. The molecule was called inactive in test [14], in [15], in test [16] and in test [17].

Turning to `CCN(CC)C(=O)N(CC)CC`, the outcome in [2], in test [3], in test [4], in [5], in test [6] and in test [18] was inactive. For the same molecule, the molecule was called inactive in test [7], in test [8], in test [9], in test [10], in [11] and in test [12]. Moreover, the molecule was called inactive in test [13], in [14], in test [16] and in [17].

As for `CCCCCCC(CO)CCCC` (configuration not stated), the outcome in [1], in test [2], in test [3], in [5], in test [6] and in test [18] was inactive. In addition, the result in test [7], in test [8], in test [9], in [10], in test [11] and in test [12] was inactive. Also, the result in [13], in [14], in test [15], in test [16] and in [17] was inactive. Further, in [4], the AC50 is 25.6 µM (active).

Regarding `CN(C)c1cccc(O)c1`, the molecule was called inactive in [2], in test [3], in test [5], in test [6], in test [18] and in test [7]. Further, the result in test [8], in test [9], in [10], in [11], in test [12] and in [13] was inactive. In addition, the result in test [14], in test [15], in test [16] and in test [17] was inactive. The AC50 in [4] is 7.57 µM (active).
